Test results reported in PubChem BioAssay.
Calls of active or inactive are those of the source.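 Rule for the calls, unless noted: active = inhibition at or above 50% at 10 µM; inactive = inhibition below 50%.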

What was measured:
[1] = inhibitors of TNFa-induced NFkB p65 translocation, primary screen, imaging, HUVEC, MLSMR starter and 10KST1 sets (AID 438;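 active = inhibition above 20% together with a positive visual image hit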;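 note: compound added about 3h40 before a 20 min TNFalpha stimulation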;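 for inhibition: signal is the nuclear over cytoplasmic p65 intensity ratio per well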); conditions: HUVEC TNFa-induced p65 nuclear translocation; cell count: measured here: nuclei count (cytotoxicity indicator), at 2.08 µM; inhibition: at 2 µM, stronger effect = higher value, 0% TNFa-plus-vehicle, 100% no-TNFa wells
[2] = reduction of polyQ htt aggregates in cells – imaging, exon1htt(103Q)mCFP cells, high-content imaging, primary screen (AID 483;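 active = visual image review flags a hit and inhibition of aggregation exceeds 20%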;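 note: compound exposure lasted 3 days before fixation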;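 for nuclei count: percent of the per-plate median nuclei count of sample wells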); conditions: exon1htt(103Q)mCFP cell line, aggregate imaging, at 2 µM; inhibition of aggregation: stronger effect = higher value; nuclei count: measured here: cell count, toxicity
[3] = endothelial E-selectin expression blockers – imaging, HUVEC, immunofluorescence, MLSMR starter and 10KST1 sets, primary screen (AID 487;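 active = visually confirmed hit in the image check and inhibition above 20%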;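 for inhibition: signal is fraction of cell area covered by stained E-selectin grains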;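 for nuclei count: 100% = median nuclei count of all wells on the same plate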); conditions: HUVEC TNFalpha-induced E-selectin immunofluorescence imaging, at 2 µM; inhibition: stronger effect = higher value; nuclei count: measured here: cell number, toxicity
[4] = target: Voltage-gated potassium channel subunit beta-2 (Rattus norvegicus) (UniProt P62483); assay: inhibitors of rat Kvbeta2 reductase activity – biochemical, NADPH fluorescence, primary screen (AID 622;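 active = fluorescence slope higher than the sample average by over 3 SD, cut at about -0.22 in these data, passing the limit was not always enough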;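 note: slope of raw intensity against log time taken from 70 to 1610 s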); conditions: recombinant KvBeta, 4-cyanobenzaldehyde reduction, at 10 µM, stronger effect = higher value
[5] = target: Voltage-gated potassium channel subunit beta-2 (Rattus norvegicus) (UniProt P62483); assay: enhancers of rat Kvbeta2 NADPH turnover – biochemical, NADPH fluorescence, primary screen (AID 623;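 active = NADPH fluorescence slope more negative than the mean of all samples by about 3 SD, 99.7% confidence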;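 note: fluorescence intensity change per second fitted from 20 to 320 s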); conditions: Recombinant KvBeta, NADPH fluorescence decrease slope, 10 min; at 10 µM; stronger effect = lower value
[6] = target: Alpha-2C adrenergic receptor (Homo sapiens) (UniProt P18825); assay: compounds altering alpha2C-coupled GIRK flux – cell-based, HEK293 alpha2C/GIRK1/2, thallium flux, primary screen (AID 624;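 active = fluorescence slope after compound addition differing from the mean of all screened samples at 99.7% confidence, in either direction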;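 note: slope of fluorescence ratio to pre-addition baseline per second over 15 to 24 s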); conditions: thallium flux BTC fluorescence, at 10 µM, actives lie on both sides
[7] = blockers of RIG-like receptor reporter activation – cell-based, Sendai virus stimulus, luciferase, 10K MLSCN set, TLR/RLR signaling modifier project, primary screen (AID 602276); conditions: HEK293 RL24 IRF3 luciferase reporter, at 10 µM, stronger effect = higher value;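 note: firefly luciferase from ISG56 promoter only with Renilla not read in this screen; 0% = Sendai virus plus DMSO and 100% = medium plus DMSO without virus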
[8] = TLR3 IRF3 reporter activation blockers – cell-based, poly I:C stimulus, luciferase, 10K MLSCN set, primary screen (AID 602277;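 active = inhibition of the reporter signal at or above 50%; inactive = inhibition below 50%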); conditions: HEK293-TLR3 RL24 IRF3 luciferase reporter, at 10 µM, stronger effect = higher value

Chain of Alpha-2C adrenergic receptor (Homo sapiens) (P18825 whole entry, looked up): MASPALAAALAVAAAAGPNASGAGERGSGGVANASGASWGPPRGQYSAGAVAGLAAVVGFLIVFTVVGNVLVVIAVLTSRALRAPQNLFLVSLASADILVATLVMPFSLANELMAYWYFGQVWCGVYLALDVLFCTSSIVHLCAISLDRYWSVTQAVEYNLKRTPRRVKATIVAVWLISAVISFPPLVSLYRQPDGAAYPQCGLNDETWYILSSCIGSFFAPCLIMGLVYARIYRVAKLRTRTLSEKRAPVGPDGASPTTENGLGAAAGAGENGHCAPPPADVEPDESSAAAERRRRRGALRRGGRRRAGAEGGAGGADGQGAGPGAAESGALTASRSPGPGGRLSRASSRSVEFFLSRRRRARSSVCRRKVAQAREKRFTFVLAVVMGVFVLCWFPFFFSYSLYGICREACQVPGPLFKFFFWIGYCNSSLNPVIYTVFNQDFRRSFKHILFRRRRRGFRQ
Chain of Voltage-gated potassium channel subunit beta-2 (Rattus norvegicus) (P62483 whole entry, looked up): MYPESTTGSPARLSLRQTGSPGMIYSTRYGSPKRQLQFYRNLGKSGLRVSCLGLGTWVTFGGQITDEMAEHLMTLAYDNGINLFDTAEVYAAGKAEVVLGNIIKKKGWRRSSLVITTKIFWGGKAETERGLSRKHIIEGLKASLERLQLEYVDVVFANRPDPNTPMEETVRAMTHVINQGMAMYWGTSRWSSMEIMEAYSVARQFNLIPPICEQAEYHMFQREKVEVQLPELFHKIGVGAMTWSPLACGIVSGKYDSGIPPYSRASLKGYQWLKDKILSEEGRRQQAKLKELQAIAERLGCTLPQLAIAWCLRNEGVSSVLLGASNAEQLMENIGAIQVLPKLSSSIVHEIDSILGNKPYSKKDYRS

## C=CCSC1=C(C#N)C(c2ccccc2OCC)CC(=O)N1 (centres undefined)
[1]
  cell count: 328
  inhibition: -4.1% (inactive)
[2]
  inhibition of aggregation: 12.8% (inactive)
  nuclei count: 99%
[3]
  inhibition: 12.5% (inactive)
  nuclei count: 105%
[4]
  fluorescence slope: -0.306 (inactive)
[5]
  NADPH fluorescence slope: 1.7e-05 (inactive)
[6]
  slope: 0.00314 (inactive)
[7]
  inhibition: 6.62% (inactive)
[8]
  inhibition: 24.6% (inactive)

## CCOc1ccc(Cn2nnc(C(=O)Nc3cc(C)cc(C)c3)c2N)cc1
[1]
  cell count: 751
  inhibition: -0.6% (inactive)
[2]
  inhibition of aggregation: 12.1% (inactive)
  nuclei count: 100%
[3]
  inhibition: -46.9% (inactive)
  nuclei count: 108%
[4]
  fluorescence slope: -0.521 (inactive)
[5]
  NADPH fluorescence slope: -2.6e-05 (inactive)
[6]
  slope: 0.00695 (inactive)
[7]
  inhibition: 2.58% (inactive)
[8]
  inhibition: 9.37% (inactive)

## CCn1c(SCC(=O)C(C)(C)C)nnc1-c1cnccn1
[1]
  cell count: 581
  inhibition: 6.5% (inactive)
[2]
  inhibition of aggregation: 9.1% (inactive)
  nuclei count: 98.5%
[3]
  inhibition: -27.3% (inactive)
  nuclei count: 100%
[4]
  fluorescence slope: -0.51 (inactive)
[5]
  NADPH fluorescence slope: -6.4e-06 (inactive)
[6]
  slope: 0.00526 (inactive)
[7]
  inhibition: 2.48% (inactive)
[8]
  inhibition: 1.65% (inactive)

## CC(c1ccccc1)n1cnc2ccccc21 (centres undefined)
[1]
  cell count: 590
  inhibition: -2.5% (inactive)
[2]
  inhibition of aggregation: 17.1% (inactive)
  nuclei count: 94.1%
[3]
  inhibition: -48% (inactive)
  nuclei count: 148%
[4]
  fluorescence slope: -0.364 (inactive)
[5]
  NADPH fluorescence slope: -6.9e-05 (inactive)
[6]
  slope: 0.00531 (inactive)
[7]
  inhibition: 7.98% (inactive)
[8]
  inhibition: 19% (inactive)

## COc1ccccc1CN1CCCC(C(=O)N(C)Cc2ccccc2)C1 (centres undefined)
[1]
  cell count: 739
  inhibition: -3.4% (inactive)
[2]
  inhibition of aggregation: 23.6% (inactive)
  nuclei count: 99.1%
[3]
  inhibition: -218% (inactive)
  nuclei count: 126%
[4]
  fluorescence slope: -0.37 (inactive)
[5]
  NADPH fluorescence slope: -9.6e-06 (inactive)
[6]
  slope: 0.00506 (inactive)
[7]
  inhibition: 7.15% (inactive)
[8]
  inhibition: 33.5% (inactive)

## N#CC1=C(N)N(c2ccc(Oc3ccccc3)cc2)C(=O)C1
[1]
  cell count: 546
  inhibition: -3.8% (inactive)
[2]
  inhibition of aggregation: -0.2% (inactive)
  nuclei count: 119%
[3]
  inhibition: -5.8% (inactive)
  nuclei count: 128%
[4]
  fluorescence slope: -0.481 (inactive)
[5]
  NADPH fluorescence slope: -5.5e-05 (inactive)
[6]
  slope: 0.00638 (inactive)
[7]
  inhibition: 5.59% (inactive)
[8]
  inhibition: -5.96% (inactive)

## O=C(O)CCc1ccc(-c2cccs2)o1
[1]
  cell count: 314
  inhibition: -7.8% (inactive)
[2]
  inhibition of aggregation: -10.2% (inactive)
  nuclei count: 103%
[3]
  inhibition: -23.1% (inactive)
  nuclei count: 118%
[4]
  fluorescence slope: -0.366 (inactive)
[5]
  NADPH fluorescence slope: -0.00014 (inactive)
[6]
  slope: 0.00568 (inactive)
[7]
  inhibition: 16.2% (inactive)
[8]
  inhibition: 27% (inactive)

## O=P(O)(CCc1ccccc1)CN1CCCCC1
[1]
  cell count: 446
  inhibition: -6.3% (inactive)
[2]
  inhibition of aggregation: -8.7% (inactive)
  nuclei count: 100%
[3]
  inhibition: -137% (inactive)
  nuclei count: 108%
[4]
  fluorescence slope: -0.419 (inactive)
[5]
  NADPH fluorescence slope: 5e-05 (inactive)
[6]
  slope: 0.00723 (inactive)
[7]
  inhibition: -8.42% (inactive)
[8]
  inhibition: -0.191% (inactive)

## COc1ccc(Cn2nnnc2C(c2cccnc2)N2CCN(c3ccc(O)cc3)CC2)cc1 (centres undefined)
[1]
  cell count: 682
  inhibition: -7.2% (inactive)
[2]
  inhibition of aggregation: -1.9% (inactive)
  nuclei count: 92.7%
[3]
  inhibition: -51.9% (inactive)
  nuclei count: 117%
[4]
  fluorescence slope: -0.514 (inactive)
[5]
  NADPH fluorescence slope: -5.3e-05 (inactive)
[6]
  slope: 0.00403 (inactive)
[7]
  inhibition: 15% (inactive)
[8]
  inhibition: 21.3% (inactive)
